# A selection: hits, their analogues and other compounds. The true share with any hit is near 6%.
# DRD3 antagonist: qHTS of D3 Dopamine Receptor Antagonist: qHTS. D(3) dopamine receptor (Homo sapiens), P35462. D3R cells, DiscoveRx beta-arrestin luminescence, antagonist mode; stronger effect = lower value. max response, negative = inhibition, %. 2.5% of 360,000 active; in the data active = max response below about -50%; inconclusive = no clear call, values can overlap the other calls
# Target sequence (P35462 whole entry, looked up): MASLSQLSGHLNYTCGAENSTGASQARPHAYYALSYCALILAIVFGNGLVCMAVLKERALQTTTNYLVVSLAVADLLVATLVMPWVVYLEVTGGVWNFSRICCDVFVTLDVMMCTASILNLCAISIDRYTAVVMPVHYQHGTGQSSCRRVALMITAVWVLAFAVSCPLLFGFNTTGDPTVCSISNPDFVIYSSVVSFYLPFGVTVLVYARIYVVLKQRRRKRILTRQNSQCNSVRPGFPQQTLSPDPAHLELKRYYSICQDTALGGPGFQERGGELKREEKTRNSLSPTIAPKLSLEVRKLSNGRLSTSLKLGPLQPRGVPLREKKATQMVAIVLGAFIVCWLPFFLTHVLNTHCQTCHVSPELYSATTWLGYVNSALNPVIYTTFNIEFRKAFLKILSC
#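 Cells expressing the human receptor were seeded at 1500 cells/well, incubated overnight at 37 degrees C in 5% CO2, then exposed to library compounds with dopamine controls for 90 minutes at 37 degrees C before luminescent detection.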
# Chronic BCR inh: qHTS Assay to Find Inhibitors of Chronic Active B-Cell Receptor Signaling. ABC-DLBCL IkBa-CBG/CBR reporter, luminescence ratio, 4 h. Potency, µM (top dose mostly 46.1 µM), actives largely listed as inhibitors. 0.05% of 340,000 active. AID 493014, 2011; active = well fitted inhibition curve with a large enough effect in the signal ratio, with a control signal flat, not every such curve was filed as active; inconclusive = small, poorly fitted or top-dose-only effect, or effect the other way, or a change in a side signal; the % refers to the signal ratio
#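 TMD8 ABC-DLBCL cells carrying doxycycline-inducible green luciferase fused to IkappaBalpha plus unfused red luciferase were exposed to compounds (up to 46 uM) for 4 hrs at 37C. Activity came from the overlap-corrected green/red luminescence ratio.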
# D1 antagonist: Antagonist of Human D 1 Dopamine Receptor: qHTS. D(1A) dopamine receptor (Homo sapiens), P21728. AID 504652, 2011. 3.2% of 360,000 active. HEK293 TREx D1 cells, calcium flux, dopamine EC80; stronger effect = lower value. activity change, negative = inhibition, % at 10 µM; in the data active = activity change below about -30%
#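 Inducible Hek293 Trex D1 cells (tetracycline, overnight, 30 C). Calcium dye 30–90 min RT. Antagonist mode: EC80 dopamine added after 180 s compound read.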
# D3 ag: qHTS of D3 Dopamine Receptor Agonist: qHTS; max activation, %; 0.58% of 410,000 active; D3R DiscoveRx beta-arrestin cells, luminescence, 90 min; AID 652048, 2013; D(3) dopamine receptor (Homo sapiens), P35462; in the data active = max activation above about 30%
#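 Agonist mode: compounds and dopamine controls were applied to plated cells for 90 min at 37 degrees C after an overnight attachment at 1500 cells/well. Luminescent read-out followed 30 - 60 minutes at room temperature with DiscoveRx detection reagent.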
# D1 agonist: Allosteric Agonists of the Human D1 Dopamine Receptor: qHTS; D(1A) dopamine receptor (Homo sapiens), P21728; HEK293 T-REx D1 cells, calcium flux, agonist mode; activation, % at 2 µM; 1% of 360,000 active; AID 504660, 2011; in the data active = activation above about 30%
#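 Agonism was scored from calcium flux recorded over 180 s (1 read/s) after pintool compound addition, following a 10-cycle baseline. Cells were inducible force-coupled HEK293 TREx D1, plated overnight at 30 C and loaded with no-wash calcium dye.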
# D1 PAM: Potentiators of Human D1 Dopamine Receptor: qHTS; D(1A) dopamine receptor (Homo sapiens), P21728; potentiation, % at 10 µM; HEK293 TREx D1 cells, calcium flux, dopamine EC20 potentiation; 0.036% of 360,000 active; AID 504651, 2011; in the data active = potentiation above about 30%
# Hits are given with their value; – = inactive; ? = inconclusive; · = no result given; ! = a repeat was not active.
SMILES,DRD3 antagonist,Chronic BCR inh,D1 antagonist,D3 ag,D1 agonist,D1 PAM
CCOC(=O)N1CCC(N2CCN(S(=O)(=O)c3ccc(C)cc3)CC2)CC1,–,–,–,–,–,–
CCn1cc(C(=O)O)c(=O)c2cc(S(=O)(=O)N(C)C)ccc21,–,–,-37,–,–,–
CC(C)(C)S(=O)N1Cc2cc(CO)ccc2[C@H]1CCO (stereo not given in full),–,·,·,–,·,·
CCC1Sc2ccccc2N(CC(=O)NC2CC2)C1=O (stereo not given),–,–,-74,–,–,–
CC(C)Oc1ccc(C2CC(=O)N(Nc3ccc([N+](=O)[O-])cc3[N+](=O)[O-])C2=O)cc1 (stereo not given),-50.5,?,–,–,–,–
CCOc1ccccc1NC(=O)CSc1nnnn1Cc1ccccc1,-58.8,–,–,–,–,–
CCn1c(-c2ccco2)n[nH]c1=S,–,–,–,–,–,–
O=C(c1cc(-c2ccc(F)cc2)nc2ccccc12)N1CCN(C2CCS(=O)(=O)C2)CC1 (stereo not given),–,–,-32,–,–,–
CCOC(=O)c1c(-c2ccc(OC)cc2)csc1/N=C/N(C)C,–,?,–,–,–,–
CC1CCC(C(C)C)C(NC(=O)c2ccncc2)C1 (stereo not given),–,·,·,–,·,·
CC(=O)c1cccc(N(CC(=O)NC2CCCC2)C(=O)c2csnn2)c1,–,–,-39,–,–,·
CC(C)(O)CC[C@@H](O)[C@](C)(O)C1CC[C@@]2(O)C3=CC(=O)[C@]4(O)C[C@@H](O)[C@@H](O)C[C@]4(C)C3CC[C@]12C (stereo not given in full),–,?,-33,–,–,–
O=C(CCS(=O)(=O)c1ccc(F)cc1)Nc1nc(-c2ccccn2)cs1,–,?,–,–,–,–
COCCc1nn2c(=O)cc(COC(=O)c3ccc(C(C)(C)C)cc3)nc2s1,·,·,–,–,–,–
O=C(NCc1ccc(Cl)cc1)c1cccc(NC(=O)c2ccccc2)c1,–,–,-34,–,–,–
Cc1ccc(OCCCCN2CCc3ccccc3C2)cc1,-100,?,–,–,–,–
Cc1cc(Oc2nc3ccccn3c(=O)c2/C=C(\C#N)C(=O)NC2CCS(=O)(=O)C2)ccc1Cl (stereo not given),–,?,-30,–,–,–
O=C1c2[nH]c3ccccc3c2CC1N1C(=O)c2ccccc2C1=O (stereo not given),–,·,·,–,·,·
O=C(c1ccc2c(c1)N(Cc1c(F)cccc1Cl)C(=O)c1ccccc1S2)N1CCCC1,·,·,–,–,–,–
Cc1cc(C)cc(-n2ncc3c2CCCC3NC(=O)c2cc(C)n(C)n2)c1 (stereo not given),–,?,–,–,–,–
CCc1c(C)nc(SCC(=O)Nc2nc(-c3ccc(OC)cc3)cs2)[nH]c1=O,–,–,-33,–,–,–
O=C(CCN1CCc2ccccc21)c1ccc2c(c1)OCCO2,?,–,–,–,–,–
CCCc1nnc(NC(=O)Cn2c(=O)oc3ccccc32)s1,–,–,–,–,–,–
COc1ccc2nc3sc(C(=O)NCCc4ccc(Cl)cc4)cc3cc2c1,·,·,–,–,–,–
COc1ccc(C2=NOC(CN3C(=O)c4ccccc4S3(=O)=O)C2)cc1 (stereo not given),–,–,–,–,–,–
SMILES,DRD3 antagonist,Chronic BCR inh,D1 antagonist,D3 ag,D1 agonist,D1 PAM
COc1ccc([C@H]2C[C@H](O)[C@@H](n3cc(-c4ccc(F)cc4)nn3)CN2Cc2cccs2)cc1,–,·,·,–,·,·
COc1ccccc1Nc1nn2c(=O)c3ccc(C(=O)N4CCCCC4)cc3nc2s1,–,–,-43!,–,–,–
Cc1ccccc1CN1C(=O)c2ccccc2S(=O)c2ccc(C(=O)NCc3ccc(Cl)cc3)cc21 (stereo not given),·,–,–,–,–,–
COc1ccc(C)cc1NC(=O)c1ccc(CN2CCc3ccccc3C2)cc1,-68.8,–,–,–,–,–
COc1ccc(NC(=O)N2CCCC(c3nc(-c4ccc(OC)cc4)no3)C2)cc1 (stereo not given),–,?,–,–,–,–
COc1ccc2nc(SCC(=O)NC3CCCCC3C)[nH]c2c1 (stereo not given),–,–,-40,–,–,–
CCN(C(=O)C(=O)Nc1ccc2nc3n(c(=O)c2c1)CCCCC3)c1ccc(F)cc1,·,·,-39,–,–,–
CCc1nc2ccc(C(=O)Nc3ccc(OC)c(OC)c3)cn2c1N(C)C(=O)Cc1ccccc1,–,·,·,–,·,·
CC(=O)c1c(C(C)=O)c(C)n(NC(=O)c2ccccc2Cl)c1C,–,–,-49,–,–,–
CCOC(=O)c1cccc(NS(=O)(=O)c2c(C)nc3sc(C)cn3c2=O)c1,·,·,–,–,–,–
CCCOc1ccc(C(=O)NNC(=S)NC(=O)CC)cc1,?,–,-71,–,–,–
CCCN1CCC(NCc2cn(C)nc2-c2ccc(Oc3ccccc3)cc2)CC1,–,–,–,–,30,–
COc1ccc(NC(=O)NCCCN2CCN(c3ccccc3F)CC2)cc1,?,–,-86,34,–,–
COc1ccc2cc1Oc1ccc(cc1)C[C@H]1c3c(cc4c(c3Oc3cc5c(cc3OC)CCN(C)[C@@H]5C2)OCO4)CCN1C,–,–,-37,–,–,–
C#CCN1C(=O)S/C(=C/C=C/c2ccc(N(C)C)cc2)C1=O,–,?,–,–,98,–
O=S(=O)(Nc1cc(Cl)ccc1-n1cncn1)c1cc(Br)ccc1Br,–,–,-33,–,–,–
CCOC(=O)C1(CCOc2ccccc2)CCN(Cc2cccc3c2OCO3)CC1,-60.0,?,–,–,–,–
O=c1[nH]c2cc3c(cc2cc1C(c1nnnn1Cc1ccccc1)N1CCCCCC1)OCCO3 (stereo not given),–,–,–,–,–,–
COc1ccc(NC(=O)C2(C)CCN2Cc2ccc(OC)c3ccccc23)cc1OC (stereo not given),–,·,·,–,·,·
COCCCNCCCCOc1cccc(Br)c1,-61.0,–,–,–,–,–
COc1ccc(-c2noc(CSc3nnc(Cc4ccccc4)n3-c3ccccc3)n2)cc1OC,·,·,–,–,–,–
CCN1CCN(c2ncnc3c2cnn3-c2ccc(F)cc2)CC1,·,–,–,–,–,–
COc1ccc2nc(/C(C#N)=C\c3ccc(C(=O)O)cc3)[nH]c2c1,–,–,–,–,–,–
O=C(Oc1c(-c2ccccc2)c(=O)n2c3c(cccc13)CC2)c1ccco1,–,–,–,49,–,–
CCC(C(=O)OC)n1nnc2sc(-c3ccccc3)cc2c1=O (stereo not given),·,·,–,–,–,–
COc1ccc2ccc3c(c2c1)N=C[C@]1(O3)N(C)c2ccccc2C1(C)C,-70,?,–,–,–,–
